# For some assays here: Potency and affinity values are given separately.
# How the values were obtained:
# Parameters in all cases: scale not given: direction of the effect not stated beside the values
# [1] = biological target: Protein translocase subunit SecA (Escherichia coli (strain K12)) (UniProt P10408); test: Assay to Identify E. coli SecA ATPase Inhibitors; format: functional; conditions: 30 µM
# [2] = biological target: T1, Ubiquitin-activating enzyme e1, putative (Leishmania donovani (strain BPK282A1)) (UniProt E9BSI1); test: Leishmania donovani Ubiquitin Activating Enzyme (LdE1); format: functional; conditions: 30 µM
# T1 sequence (whole entry): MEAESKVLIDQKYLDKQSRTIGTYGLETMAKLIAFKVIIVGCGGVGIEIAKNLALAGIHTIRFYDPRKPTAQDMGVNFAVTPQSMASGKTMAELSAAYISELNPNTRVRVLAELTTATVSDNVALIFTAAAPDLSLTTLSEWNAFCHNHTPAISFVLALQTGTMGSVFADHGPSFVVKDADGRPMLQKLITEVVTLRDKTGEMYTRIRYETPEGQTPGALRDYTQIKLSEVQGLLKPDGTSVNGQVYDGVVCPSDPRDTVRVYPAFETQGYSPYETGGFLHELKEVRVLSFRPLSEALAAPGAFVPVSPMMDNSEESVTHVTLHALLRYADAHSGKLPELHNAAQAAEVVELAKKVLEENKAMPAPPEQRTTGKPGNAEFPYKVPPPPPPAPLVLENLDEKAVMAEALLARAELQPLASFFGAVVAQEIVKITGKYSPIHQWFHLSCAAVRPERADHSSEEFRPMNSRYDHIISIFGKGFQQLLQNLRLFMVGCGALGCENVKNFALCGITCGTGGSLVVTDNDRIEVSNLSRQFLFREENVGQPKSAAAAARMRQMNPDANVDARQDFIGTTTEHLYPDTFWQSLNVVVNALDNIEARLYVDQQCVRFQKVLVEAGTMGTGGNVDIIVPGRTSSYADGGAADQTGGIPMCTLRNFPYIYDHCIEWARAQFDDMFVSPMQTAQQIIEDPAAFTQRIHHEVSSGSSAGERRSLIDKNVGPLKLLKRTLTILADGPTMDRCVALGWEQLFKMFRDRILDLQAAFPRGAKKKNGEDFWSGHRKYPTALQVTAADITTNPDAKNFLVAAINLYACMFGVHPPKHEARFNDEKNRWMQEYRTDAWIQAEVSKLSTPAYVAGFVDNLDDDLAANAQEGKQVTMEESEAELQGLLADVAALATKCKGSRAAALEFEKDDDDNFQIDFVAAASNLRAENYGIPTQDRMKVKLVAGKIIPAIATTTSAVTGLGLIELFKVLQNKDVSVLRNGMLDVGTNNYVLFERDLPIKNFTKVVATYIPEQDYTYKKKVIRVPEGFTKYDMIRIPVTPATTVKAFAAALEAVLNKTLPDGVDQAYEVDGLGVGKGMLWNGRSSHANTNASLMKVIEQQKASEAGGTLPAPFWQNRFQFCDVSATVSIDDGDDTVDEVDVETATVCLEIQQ
# [3] = biological target: AMP-activated protein kinase, AMPK (Homo sapiens) (UniProt P54646+O43741+P54619+Q9UGJ0+Q9Y478+Q13131+Q9UGI9); test: AMP-dependent Kinase enzyme assay. An in vitro enzyme assay that detects ADP turnover that is directly proportional to AMPK activity. This uses naive AMPK that is activated during the assay with MK-8722; format: functional; conditions: 30 µM
# [4] = biological target: Sialic acid-binding Ig-like lectin 9 (Homo sapiens) (UniProt Q9Y336); test: Hs-Siglec9 ALPHAscreen SOP 20170721; conditions: 10 µM
# Chain of Sialic acid-binding Ig-like lectin 9 (Homo sapiens) (Q9Y336 whole entry): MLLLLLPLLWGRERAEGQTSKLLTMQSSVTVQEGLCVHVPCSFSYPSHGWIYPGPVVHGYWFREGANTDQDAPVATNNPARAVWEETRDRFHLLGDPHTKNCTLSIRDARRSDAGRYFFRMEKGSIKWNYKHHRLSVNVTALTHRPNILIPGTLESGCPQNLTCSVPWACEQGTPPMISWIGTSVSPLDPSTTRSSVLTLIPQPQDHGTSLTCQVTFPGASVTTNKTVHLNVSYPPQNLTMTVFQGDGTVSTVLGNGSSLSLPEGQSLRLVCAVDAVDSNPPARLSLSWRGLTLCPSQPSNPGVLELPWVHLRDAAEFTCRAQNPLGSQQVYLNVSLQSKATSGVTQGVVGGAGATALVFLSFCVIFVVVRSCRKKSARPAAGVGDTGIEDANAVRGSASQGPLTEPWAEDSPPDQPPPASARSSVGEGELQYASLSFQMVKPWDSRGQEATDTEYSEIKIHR
# Trypanosoma cruzi = test: Trypanosoma cruzi phosphomannomutase and mannose-1-phosphate guanylyltransferase assay; format: functional; conditions: 10 µM
# [5] = biological target: T2, Arginase-2, mitochondrial (Homo sapiens) (UniProt P78540); test: in vitro enzyme assay to detect the production of urea directly proportional to the activity of Arginase II; format: functional; conditions: 33.3 µM; note: in the data most compounds retested in dose-response had high values
# T2 sequence (whole entry): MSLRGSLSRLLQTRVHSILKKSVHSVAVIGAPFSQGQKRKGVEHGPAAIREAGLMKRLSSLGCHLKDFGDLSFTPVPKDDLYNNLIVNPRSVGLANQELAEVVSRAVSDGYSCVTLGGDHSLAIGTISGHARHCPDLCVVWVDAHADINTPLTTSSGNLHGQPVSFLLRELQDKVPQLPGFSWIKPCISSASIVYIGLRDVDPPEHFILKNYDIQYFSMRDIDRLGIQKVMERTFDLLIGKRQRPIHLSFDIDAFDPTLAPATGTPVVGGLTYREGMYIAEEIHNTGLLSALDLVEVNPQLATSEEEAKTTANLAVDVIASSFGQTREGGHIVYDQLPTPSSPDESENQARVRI
# [6] = biological target: T3, Proteasome subunit beta (Trypanosoma cruzi) (UniProt O96673); test: Trypanosoma cruzi proteasome chymotrypsin-like activity (TcProtChymo) assay.; note: in the data most compounds retested in dose-response had high values; format: functional; conditions: 9.37 µM
# T3 sequence (whole entry): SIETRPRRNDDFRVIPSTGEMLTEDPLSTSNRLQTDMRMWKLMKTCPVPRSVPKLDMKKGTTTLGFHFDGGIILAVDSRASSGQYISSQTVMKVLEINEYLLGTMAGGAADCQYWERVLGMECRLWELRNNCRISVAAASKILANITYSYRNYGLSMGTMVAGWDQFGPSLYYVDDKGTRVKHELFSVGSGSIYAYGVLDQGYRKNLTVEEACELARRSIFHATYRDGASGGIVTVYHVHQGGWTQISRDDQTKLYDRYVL
# Homo sapiens = organism: Homo sapiens; test: To identify inhibition of the IFN signalling (Jak-Stat) pathway via expression of an eGFP reporter gene under the control of an IFN-stimulated response element (ISRE) containing MxA promoter.; format: functional; conditions: 30 µM
# [7] = biological target: T4, Tyrosyl-tRNA synthetase, putative (Trypanosoma cruzi (strain CL Brener)) (UniProt Q4DSP6); test: Trypanosoma cruzi tyrosyl tRNA synthetase (TcYRS) _High Tyrosine SOP; format: functional; conditions: 30 µM; note: in the data most compounds retested in dose-response had high values
# T4 sequence (whole entry): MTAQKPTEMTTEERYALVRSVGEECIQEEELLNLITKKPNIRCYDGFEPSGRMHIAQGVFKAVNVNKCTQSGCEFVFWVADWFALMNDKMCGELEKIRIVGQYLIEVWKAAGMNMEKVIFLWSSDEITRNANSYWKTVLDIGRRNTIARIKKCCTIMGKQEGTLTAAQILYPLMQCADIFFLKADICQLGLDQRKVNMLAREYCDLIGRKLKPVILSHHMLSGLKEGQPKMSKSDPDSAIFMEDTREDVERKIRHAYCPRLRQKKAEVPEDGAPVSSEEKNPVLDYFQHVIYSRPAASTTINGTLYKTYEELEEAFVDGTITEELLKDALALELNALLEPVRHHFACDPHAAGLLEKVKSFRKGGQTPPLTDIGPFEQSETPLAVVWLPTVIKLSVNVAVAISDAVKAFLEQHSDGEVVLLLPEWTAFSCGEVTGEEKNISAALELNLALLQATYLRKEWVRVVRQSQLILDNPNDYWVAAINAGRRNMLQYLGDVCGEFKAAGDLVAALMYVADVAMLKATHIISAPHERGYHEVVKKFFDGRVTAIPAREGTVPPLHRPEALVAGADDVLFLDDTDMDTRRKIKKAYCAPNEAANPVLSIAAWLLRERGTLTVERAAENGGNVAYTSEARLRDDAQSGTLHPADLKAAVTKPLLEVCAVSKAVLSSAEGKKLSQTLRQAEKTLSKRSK
# [8] = biological target: T4, Tyrosyl-tRNA synthetase, putative (Trypanosoma cruzi (strain CL Brener)); test: Trypanosoma cruzi tyrosyl tRNA synthetase (TcYRS) SOP; format: functional; conditions: 30 µM
# [9] = biological target: Chromo domain-containing protein 1 (Saccharomyces cerevisiae (strain ATCC 204508 / S288c) (Baker's yeast)) (UniProt P32657); test: ScCHD-1 Enzyme Inhibition Assay; format: functional; conditions: 30 µM; note: in the data most compounds retested in dose-response had high values
# Chain of Chromo domain-containing protein 1 (Saccharomyces cerevisiae (strain ATCC 204508 / S288c) (Baker's yeast)) (P32657 whole entry, the tested form may be a part): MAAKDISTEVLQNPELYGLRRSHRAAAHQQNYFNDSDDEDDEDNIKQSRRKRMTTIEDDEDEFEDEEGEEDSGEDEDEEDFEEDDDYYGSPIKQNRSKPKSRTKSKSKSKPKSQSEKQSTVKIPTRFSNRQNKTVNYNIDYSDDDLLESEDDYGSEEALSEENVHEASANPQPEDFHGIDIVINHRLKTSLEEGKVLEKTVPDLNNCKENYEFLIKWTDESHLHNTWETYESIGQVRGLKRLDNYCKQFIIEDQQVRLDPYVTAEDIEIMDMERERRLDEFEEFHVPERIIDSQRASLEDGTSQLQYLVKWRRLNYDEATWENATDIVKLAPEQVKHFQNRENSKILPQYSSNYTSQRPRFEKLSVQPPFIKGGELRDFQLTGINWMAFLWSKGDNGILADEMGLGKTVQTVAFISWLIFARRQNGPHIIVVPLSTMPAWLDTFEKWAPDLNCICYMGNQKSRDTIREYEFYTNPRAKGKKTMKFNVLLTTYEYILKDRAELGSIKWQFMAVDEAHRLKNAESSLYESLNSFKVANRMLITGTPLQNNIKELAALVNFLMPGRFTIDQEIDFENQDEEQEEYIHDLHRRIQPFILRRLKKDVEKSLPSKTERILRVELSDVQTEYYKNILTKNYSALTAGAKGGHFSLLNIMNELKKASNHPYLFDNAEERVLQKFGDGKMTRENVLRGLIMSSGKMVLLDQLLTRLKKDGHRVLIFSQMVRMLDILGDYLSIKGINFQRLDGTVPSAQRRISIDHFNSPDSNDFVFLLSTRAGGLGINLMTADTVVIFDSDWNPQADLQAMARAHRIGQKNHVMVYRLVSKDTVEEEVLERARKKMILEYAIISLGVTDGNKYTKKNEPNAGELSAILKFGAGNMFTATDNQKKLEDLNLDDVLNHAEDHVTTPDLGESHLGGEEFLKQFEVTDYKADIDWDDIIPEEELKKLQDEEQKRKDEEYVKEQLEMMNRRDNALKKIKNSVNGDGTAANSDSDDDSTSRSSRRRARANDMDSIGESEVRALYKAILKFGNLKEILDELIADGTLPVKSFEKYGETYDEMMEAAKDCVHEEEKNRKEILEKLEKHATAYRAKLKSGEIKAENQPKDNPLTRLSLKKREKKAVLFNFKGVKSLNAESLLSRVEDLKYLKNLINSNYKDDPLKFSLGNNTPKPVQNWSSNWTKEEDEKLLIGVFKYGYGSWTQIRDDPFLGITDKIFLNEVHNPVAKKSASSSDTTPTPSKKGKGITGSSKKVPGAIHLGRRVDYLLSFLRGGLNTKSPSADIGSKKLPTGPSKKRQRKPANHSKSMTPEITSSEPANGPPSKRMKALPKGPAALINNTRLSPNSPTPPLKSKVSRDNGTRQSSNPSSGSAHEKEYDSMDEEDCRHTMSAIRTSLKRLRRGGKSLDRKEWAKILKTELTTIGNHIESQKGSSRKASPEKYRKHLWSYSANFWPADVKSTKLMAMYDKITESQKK
# Chain of Protein translocase subunit SecA (Escherichia coli (strain K12)) (P10408 whole entry): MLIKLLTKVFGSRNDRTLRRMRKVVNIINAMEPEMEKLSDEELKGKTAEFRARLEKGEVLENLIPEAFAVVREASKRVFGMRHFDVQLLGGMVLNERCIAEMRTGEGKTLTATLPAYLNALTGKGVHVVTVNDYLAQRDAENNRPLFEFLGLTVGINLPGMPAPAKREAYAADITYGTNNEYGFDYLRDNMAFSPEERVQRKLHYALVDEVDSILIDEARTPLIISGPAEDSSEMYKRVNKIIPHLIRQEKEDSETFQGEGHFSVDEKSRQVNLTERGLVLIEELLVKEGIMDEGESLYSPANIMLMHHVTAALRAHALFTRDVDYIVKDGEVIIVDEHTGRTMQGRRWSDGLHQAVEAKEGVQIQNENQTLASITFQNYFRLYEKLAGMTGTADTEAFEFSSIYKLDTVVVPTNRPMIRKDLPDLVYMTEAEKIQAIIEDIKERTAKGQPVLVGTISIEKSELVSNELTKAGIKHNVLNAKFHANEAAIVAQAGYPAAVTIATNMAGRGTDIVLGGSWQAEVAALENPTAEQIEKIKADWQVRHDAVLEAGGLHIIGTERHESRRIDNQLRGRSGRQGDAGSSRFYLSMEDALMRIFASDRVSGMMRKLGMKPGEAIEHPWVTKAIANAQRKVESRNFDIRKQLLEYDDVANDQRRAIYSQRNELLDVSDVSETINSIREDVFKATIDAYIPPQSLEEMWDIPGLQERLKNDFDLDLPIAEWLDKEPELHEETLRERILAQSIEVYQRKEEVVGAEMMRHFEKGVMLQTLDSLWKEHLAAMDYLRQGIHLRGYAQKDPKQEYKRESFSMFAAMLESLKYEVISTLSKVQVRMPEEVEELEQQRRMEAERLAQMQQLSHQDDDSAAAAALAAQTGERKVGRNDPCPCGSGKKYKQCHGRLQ
Compound,Percent Effect [1] [%],Percent Effect [2] [%],Percent Effect [3] [%],Percent Effect [4] [%],Percent Effect (Trypanosoma cruzi) [%],Percent Effect [5] [%],Percent Effect [6] [%],Percent Effect (Homo sapiens) [%],Percent Effect [7] [%],Percent Effect [8] [%],Percent Effect [9] [%]
c1ccc(-c2nc(CN3CCCC(Cn4cncn4)C3)co2)cc1 (stereo unspecified),-0.495,29.1,-4,-3.43,1.54,-5.81,18.2,14.8,6.25,10.1,-13.6
O=C(c1cccnc1-n1cncn1)N1CCN(CC2CC2)CC1,-2.35,16.2,-2.56,20.3,5.79,1.91,11.9,1.6,3.7,9.76,-2.97
CCc1nc(CC(=O)N2CCOCC2c2ncon2)cs1 (stereo unspecified),-0.574,-2.7,-3.99,-2.13,-3.99,1.29,5.75,-8.37,0,-1.22,2.33
CC(C)c1nc2n(n1)CC(NCc1ccncc1)CC2 (stereo unspecified),-3.2,5.26,-3.06,-0.0553,2.63,-5.92,4.12,3.22,2.13,5.2,-1.54
CC(C)c1nccn1-c1cccc(C2CCN(C)CC2)n1,-4.43,9.46,4.91,-4.03,4.54,-5.8,14.2,0.127,1.07,6.49,-24.6
O=C(NCc1ccccn1)NC1CCOc2ccccc21 (stereo unspecified),-4.23,24.3,-0.78,9.97,9.19,1.29,9.52,12,9.9,28.1,-5.33
O=C(CN1CCCCCCC1=O)NCc1ccccn1,-1.09,5.48,-2.69,1.29,2.78,2.4,1.46,0.819,5.21,11.1,-5.16
COCc1nc(C(=O)N2CCCC2c2ccccc2C)cs1 (stereo unspecified),-2.11,3.8,3.68,5.3,0.513,-4.09,13.2,16.4,9.38,22.8,-22.3
CC(=O)N(C)c1nc(CN2CCCCC2Cn2cncn2)cs1 (stereo unspecified),-8.24,7.79,-1,0.729,-5.99,-1.42,7.43,27.8,5.83,7.32,-6.12
CN(C)C(=O)NC[C@H]1OC[C@@H]2CCN(Cc3ccoc3)C[C@@H]21,2.83,2.67,24.1,-3.37,-5.41,-66.8,8.38,36.1,3.12,10,-4.56
COc1ccc(CN2CC[C@H](NC(C)=O)[C@@H](O)CC2)c(OC)c1,-4.21,4.05,9.24,3.43,2.77,-2.55,13.6,13,-1.07,1.3,-12.5
CCn1cc(C(=O)NC2CCN(S(C)(=O)=O)CC2)c2ccccc21,-3.22,16.2,-3.16,22.3,4.01,0.248,5.41,6.18,2.15,16.1,-6.57
Cc1nn(C)c(C)c1C1CCCN1C(=O)c1ccc(CN(C)C)cc1 (stereo unspecified),-0.183,21.6,2.25,-4.88,2.14,0.554,11.1,11.4,-20.8,23.2,-6.46
Cc1noc(CN2Cc3ccccc3CC2c2nnc(C)o2)n1 (stereo unspecified),-3.16,5.2,6.26,12.5,3.23,1.9,5.58,8.44,2.86,7.06,3.28
O=C(Cc1cccc(F)c1)NCCNCc1cccc(O)c1,-1.42,-5.2,13.5,6.95,0.749,3.56,-0.169,3.07,8.74,12.2,-4.75
Cc1noc(C)c1C1CCCN1C(=O)CN1CC2(CCNCC2)OC1=O (stereo unspecified),-6.39,0,4.75,9.41,-1.35,-3.81,6.9,-4.21,3.7,0,-4.34

# Source: ChEMBL document CHEMBL3988442, “University of Dundee, Small-Polar-MMV Screening Library” (2021)
